The OligoGym collection

Target: F2R
Assay: pooled miR-30 sensor sort-seq; sequence = guide strand
Conditions: shRNA
Also: reference of the scale not given here.

**Q.** ACAAACAGCACATCTGCCGTGG was tested. Which sensor-assay potency score (higher = more potent) did it give?
**A.** The sensor-assay potency score (higher = more potent) was -0.289.

**Q.** How did the sensor-assay potency score (higher = more potent) turn out when TAGTACTAAGTCTTACCTCTTA was run?
**A.** The sensor-assay potency score (higher = more potent) was -0.241.

**Q.** For TATCACATTCTGCTTTGCCAGT, which sensor-assay potency score (higher = more potent) is on record?
**A.** Its sensor-assay potency score (higher = more potent) is -0.848.

**Q.** How did the sensor-assay potency score (higher = more potent) turn out when TAATAACTTAAACCTTGCCGTC was run?
**A.** Its sensor-assay potency score (higher = more potent) is -1.01.

**Q.** TAATAGCTGATCTTAAAGGGGA was tested. Which sensor-assay potency score (higher = more potent) did it give?
**A.** The sensor-assay potency score (higher = more potent) was -0.239.

**Q.** Which sensor-assay potency score (higher = more potent) does the source give for TAAACTTTTCTTTTTAACCTCC here?
**A.** The sensor-assay potency score (higher = more potent) was 0.474.

**Q.** TTGGCTTATGTGTACAGTGTGT was tested. Which sensor-assay potency score (higher = more potent) did it give?
**A.** The sensor-assay potency score (higher = more potent) was -0.314.

**Q.** How did the sensor-assay potency score (higher = more potent) turn out when TTATTGATGGAGACTAATCTGT was run?
**A.** The sensor-assay potency score (higher = more potent) was -0.475.

**Q.** TTTCATGGTCATTACCTCCTAG was tested. Which sensor-assay potency score (higher = more potent) did it give?
**A.** Its sensor-assay potency score (higher = more potent) is 0.0335.

**Q.** With TTATTCAGGTTACTAGAGCAGG as the sequence, how does the sensor-assay potency score (higher = more potent) read?
**A.** Its sensor-assay potency score (higher = more potent) is -0.622.

**Q.** With TTACTTGCCATCAACTGCCCAC as the sequence, how does the sensor-assay potency score (higher = more potent) read?
**A.** The sensor-assay potency score (higher = more potent) was -0.043.

**Q.** For ATAGACACATAACAGACCGTGG, which sensor-assay potency score (higher = more potent) is on record?
**A.** The sensor-assay potency score (higher = more potent) was -0.63.

Target: FABP1
Assay: as above
Conditions: shRNA

**Q.** With TTCCAACTGAACCACTGTCTTG as the sequence, how does the sensor-assay potency score (higher = more potent) read?
**A.** Its sensor-assay potency score (higher = more potent) is -1.23.

**Q.** TGAACCACTGTCTTGACTTTCT was tested. Which sensor-assay potency score (higher = more potent) did it give?
**A.** The sensor-assay potency score (higher = more potent) was -0.394.

**Q.** Which sensor-assay potency score (higher = more potent) does the source give for TTTCCTGGCTCTGCAGTTGGTA here?
**A.** Its sensor-assay potency score (higher = more potent) is -0.913.

**Q.** Which sensor-assay potency score (higher = more potent) does the source give for TTTATTGTCACCTTCCAACTGA here?
**A.** Its sensor-assay potency score (higher = more potent) is 0.758.

**Q.** For TTTTGGATCACTTTGGACCCAG, which sensor-assay potency score (higher = more potent) is on record?
**A.** Its sensor-assay potency score (higher = more potent) is -0.408.

**Q.** For ACTGTCTTGACTTTCTCCCCTG, which sensor-assay potency score (higher = more potent) is on record?
**A.** The sensor-assay potency score (higher = more potent) was -0.45.

**Q.** With TCCAACTGAACCACTGTCTTGA as the sequence, how does the sensor-assay potency score (higher = more potent) read?
**A.** The sensor-assay potency score (higher = more potent) was -0.148.

**Q.** TTTGGATCACTTTGGACCCAGC was tested. Which sensor-assay potency score (higher = more potent) did it give?
**A.** The sensor-assay potency score (higher = more potent) was -1.41.

**Q.** TGAACTTGAAGTGCTTCCCATT was tested. Which sensor-assay potency score (higher = more potent) did it give?
**A.** Its sensor-assay potency score (higher = more potent) is -0.823.

**Q.** With TTGTCTCCAGCTCACATTCCTC as the sequence, how does the sensor-assay potency score (higher = more potent) read?
**A.** Its sensor-assay potency score (higher = more potent) is -1.37.

**Q.** How did the sensor-assay potency score (higher = more potent) turn out when AACCACTGTCTTGACTTTCTCC was run?
**A.** Its sensor-assay potency score (higher = more potent) is -0.372.

**Q.** Which sensor-assay potency score (higher = more potent) does the source give for TTTTTGAAAGTTGTCACCAGTT here?
**A.** The sensor-assay potency score (higher = more potent) was -0.333.

**Q.** Which sensor-assay potency score (higher = more potent) does the source give for TTTTGAAAGTTGTCACCAGTTT here?
**A.** The sensor-assay potency score (higher = more potent) was -0.569.

**Q.** With TTGAAGACAATGTCACCCAATG as the sequence, how does the sensor-assay potency score (higher = more potent) read?
**A.** The sensor-assay potency score (higher = more potent) was -1.17.

**Q.** For TTCCGGCAGACCGATTGCCTTC, which sensor-assay potency score (higher = more potent) is on record?
**A.** The sensor-assay potency score (higher = more potent) was -1.36.

**Q.** With TATTGTCACCTTCCAACTGAAC as the sequence, how does the sensor-assay potency score (higher = more potent) read?
**A.** Its sensor-assay potency score (higher = more potent) is -1.49.

**Q.** With TTATTGTCACCTTCCAACTGAA as the sequence, how does the sensor-assay potency score (higher = more potent) read?
**A.** The sensor-assay potency score (higher = more potent) was -0.686.

**Q.** How did the sensor-assay potency score (higher = more potent) turn out when TTGAGTTCGGTCACAGACTTGA was run?
**A.** Its sensor-assay potency score (higher = more potent) is -0.0189.
